The results in this text go back to PubChem BioAssay AID743279 (National Center for Advancing Translational Sciences (NCATS), 2014).

The whole screen tested about 360,000 compounds, of which about 17,000 (4.7%) were called active. About 5% were inconclusive and are not listed. For the sample, actives were picked, then their nearest neighbours and some compounds at random. Unmarked numbers belong to inactive results. No stated cut-off is given here; in the data, active means activity change below about -50%; inconclusive means mostly about -30% to -49%; inactive means weaker than that.
On the % scale 0 is the no-effect control and ±100 the full control effect.

The experiment is described as follows: qHTS for Inhibitors of Inflammasome Signaling: IL-1-beta AlphaLISA Primary Screen. The note with it: THP-1 LPS/ATP IL-1B secretion, 16 h; at 57.5 µM, stronger effect = lower value. An excerpt:
Inflammasomes are a set of intracellular multi-protein complexes that enable autocatalytic activation of inflammatory caspases and drive the innate immune response to counter harmful agents. […] A qHTS assay, based on AlphaLISA technology, was developed to screen the Molecular Libraries Small Molecule Repository (MLSMR) to look for novel inflammasome inhibitors. The assay detects IL-1B using AlphaLISA anti-IL-1B acceptor and donor beads. A decreased emission signal, indicating reduced IL-1B secretion, is the desired outcome for this assay. NIH Chemical Genomics Center [NCGC] NIH Molecular Libraries Probe Centers Network [MLPCN] MLPCN Grant: MH095513 Assay Provider: Shyam Biswal Ph.D., Johns Hopkins University Immunity. 2012 Jul 27;37(1):85-95. PMID: 22819042 [2] Curr Pharm Des. 2012;18(16):2320-8. PMID: 22390695
Three microliters containing 3000 THP-1 cells were dispensed into the wells of solid, white, tissue culture treated Greiner 1,536-well plates. Library compounds and positive control, Glyburide, were pin-transferred (23 nL) by a Kalypsys pin-tool equipped with a 1,536-pin array, resulting in final compound concentration ranges of 2.5 nM to 57.5 uM. After 1 hr of cell culture incubation (37 °C, 5% CO2), 1 microL of 1 microg/mL lipopolysaccharide (250 ng/mL, final) and 5 mM ATP (1.25 mM, final) were added to stimulate the cells. After 16 hr of cell culture incubation with the compounds, 1.5 uL of anti-IL-1B acceptor beads (6 ug/mL, final) and biotinylated antibody (0.6 nM, final) were added to the plate, followed by a 1 hr incubation at ambient temperature. To detect the secreted IL-1B, 1.5 uL of AlphaLISA SA-Donor beads (24 ug/mL, final) were added, followed by 30 min of incubation in the dark at ambient temperature. The AlphaLISA signal was read by a PerkinElmer EnVision plate reader with an ultrasensitive luminescence detector and 1536 Plate HTS AlphaScreen aperture (excitation of 680nm and emission of 615nm).
`O=S(=O)(c1ccccc1)c1nc(-c2ccccc2)oc1NCCCN1CCOCC1`: the activity change entry is “inactive”.

`Cc1ccc(OCC(=O)NC(C)c2ccccc2)cc1C` (stereo unspecified): the activity change was 9.86%.

For the compound `O=C(CCc1ccccc1)Nc1ccc(NC(=O)C2CCCCC2)nc1`, the activity change was -9.78%.

For the compound `CCc1ccc([C@@H]2CC(=O)[C@@H]3CN(S(=O)(=O)c4ccc(C)cc4)[C@H](c4ccc(Cl)cc4)C[C@@H]3N2S(=O)(=O)c2ccc(C)cc2)cc1`, the activity change is 9.82%.

Consider `O=C1C=C(c2ccc(Cl)cc2)C(=O)N1Nc1ccccc1`, for which the activity change is -76.1% (active).

As to `O=C(COC(=O)c1ccc[nH]c1=O)Nc1ccc2c(c1)OC(F)(F)O2`, the activity change was 23.1%.

Consider `CN1CCN(Cc2c(O)ccc3c2oc(=O)c2ccccc23)CC1`, for which the activity change is -65.7% (active).

As to `COc1cccc2cc(C(=O)N(C)C)c(=O)oc12`, the activity change was -12.7%.

`CC(C)(C)Nc1nc(-c2ccccn2)nc2ccccc12`: the activity change is -9.69%.

`O=C(CCCCCn1c(=S)[nH]c2ccsc2c1=O)NC1CCCCC1`: the activity change was 7.06%.

Turning to `O=C(NCc1ccccc1)C1C(=O)N(Cc2ccccc2)C(=O)C1C1(O)CCCC1` (stereo unspecified), the activity change was -0.107%.

For the compound `COc1cc(/C=C2\SC(=O)NC2=O)ccc1OCc1ccc(Cl)nc1`, the activity change was 11.8%.

Regarding `Cc1c(C#N)c(NC(=O)c2ccccc2)n(Cc2ccccc2)c1C`, the activity change is -78.4% (active).

Take `CCC(C)N(C(=O)CSc1nnnn1-c1ccccc1OC)C1CCS(=O)(=O)C1` (stereo unspecified): the activity change was -14.9%.

For the compound `CCn1c(SCC(=O)Nc2ccc(Br)cc2)nc2sc3c(c2c1=O)CCN(C)C3`, the activity change is -54.3% (active).

`Cc1cc(NC(=O)CCC(=O)N(c2cccc(F)c2)C(C(=O)NC2CCCC2)c2ccncc2)no1` (stereo unspecified): the activity change is 10.2%.

Turning to `O=C(NOCc1ccccc1)c1cccc([N+](=O)[O-])c1`, the activity change is -14.2%.

On to `CC(OC(=O)c1ccc2ccccc2n1)C(=O)c1ccccc1` (stereo unspecified), for which the activity change is 14.9%.

Take `Cc1cc(OCCCC(=O)Nc2cc(S(=O)(=O)N3CCOCC3)ccc2N2CCOCC2)ccc1Cl`: the activity change was -1.02%.

Turning to `CC1CCC(C(C)C)C(=O)/C1=C\c1ccc(NC(=O)CCC(=O)O)cc1` (stereo unspecified), the activity change was 0%.

Take `O=C(CN1CCC(O)(c2ccccc2)CC1)Nc1ccc2c(c1)OCCO2`: the activity change is -25.5%.

With `CCCCNC(=O)OC1CC2CC1[C@H]1CCCCN1C2=O` (stereo partly specified), the activity change is 12.3%.

Turning to `Cc1ccc(OCC(=O)OC(C)CN(C)Cc2ccccc2)cc1` (stereo unspecified), the activity change is 11.3%.

`CC(NC(=O)CCC(=O)N1CCN(S(=O)(=O)c2ccc(Cl)cc2)CC1)c1ccccc1` (stereo unspecified): the activity change is 45.7%.

In the case of `Cc1nn(-c2ccccc2)c(Cl)c1/C=N/NC(=O)c1nn(C)cc1[N+](=O)[O-]`, the activity change is -65.7% (active).

For the compound `Cc1ccc2c(c1)C(c1ccccc1)N(C(=O)c1ccc(F)cc1)CC(=O)N2` (stereo unspecified), the activity change is 22.3%.

Turning to `CC(=O)Oc1ccc(Cn2c(C)c(C(=O)NCc3ccc(C#N)cc3)sc2=O)cc1`, the activity change is 8.83%.

As for `CC(C)C[C@H]1CN([C@@H](CC(C)C)CN2CCC[C@@H]2CN2C(=O)C(=O)NC[C@@H]2Cc2ccccc2)C(=O)C(=O)N1CCc1ccccc1`, the activity change was -63.4% (active).

For `CN(C(=O)CN1C(=O)S/C(=C\c2ccccc2F)C1=O)C1CCS(=O)(=O)C1` (stereo unspecified), the activity change is -16.9%.

On to `COc1ccc(C(CNC(=O)CSc2ccccc2)N2CCOCC2)cc1` (stereo unspecified), for which the activity change is 0%.

Turning to `O=S(=O)(c1ccc(Cl)cc1)c1nc(-c2ccco2)oc1N1CCCCC1`, the activity change is -10.9%.

Consider `CCOC(=O)c1c(NC(=O)COC(=O)c2ccc(S(=O)(=O)C(F)F)cc2)sc(C(=O)N(C)C)c1C`, for which the activity change was -22%.

With `Cc1nc(-c2ccc(F)cc2)c(CC(=O)N2CCN(S(=O)(=O)c3ccc(F)cc3)CC2)s1`, the activity change is -7.47%.

`CCOn1c(=O)c(=O)n(O)c2ccccc21`: the activity change is 33.6%.

Take `Cc1nn(C)c(Cl)c1CN1CCC(n2nccc2NC(=O)C2CCCC2)CC1`: the activity change was 22.9%.

As to `Cc1ccc2nc(-c3ccco3)c(Cc3cccc(Cl)c3)n2c1`, the activity change is -21.3%.

As to `Cn1nc(C(=O)OCC(=O)N(Cc2ccccc2)C(C)(C)C)c2ccccc2c1=O`, the activity change is 10.9%.

For `O=C(Nc1nnc(S(=O)(=O)N2CCCCCC2)s1)c1cccc(Br)c1`, the activity change is -9.2%.

As to `N#Cc1c(-c2cccs2)nc(SCC(=O)c2ccc(Br)cc2)[nH]c1=O`, the activity change is 13.2%.

For the compound `COc1ccc(C(=O)Nc2ccccc2C(=O)N2CCN(c3ccccc3)CC2)cc1`, the activity change was 0%.

`CO/N=C/c1ccc(N2CCN(C(=O)c3cccc(Cl)c3)CC2)c([N+](=O)[O-])c1`: the activity change was -16.9%.

Regarding `COc1ccc(CN2CCN(Cc3cn(C)nc3-c3ccccc3)CC2CCO)c(C)c1C` (stereo unspecified), the activity change is -57.9% (active).

On to `CCOC(=O)C1(CCOc2ccccc2)CCN(Cc2cc(OC)cc(OC)c2)CC1`, for which the activity change was -89.9% (active).

Turning to `COc1ccc(NC(=O)C2Cc3c(-c4ccc(Cl)cc4)ccnc3O2)cc1` (stereo unspecified), the activity change was -7.31%.

Turning to `O=C(CN1C(=O)S/C(=C\c2ccccc2Cl)C1=O)NC1C=CS(=O)(=O)C1` (stereo unspecified), the activity change is -99.6% (active).

As to `COc1ccc(S(=O)(=O)N2CCC(C(=O)NCCC(=O)NCCc3cccc(F)c3)CC2)cc1`, the activity change was -8.46%.

On to `COC(=O)CC(CC(=O)OC)n1cccc1`, for which the activity change is 4.98%.

As for `CCOC(=O)COn1c(=O)c(-c2ccc(OCC)cc2)[n+]([O-])c2ccccc21`, the activity change was 4.15%.

With `CCNc1nc(Oc2ccc(C(=O)OC)cc2)nc(N2CCOCC2)n1`, the activity change is 7.61%.

Consider `COCCCn1cc(CN2CC(N(C)C)CS2(=O)=O)nn1` (stereo unspecified), for which the activity change is 21.9%.

Regarding `COc1ccc(-c2cc(C3CCN(c4ncccc4[N+](=O)[O-])CC3)[nH]n2)cc1`, the activity change was -28.8%.
